# Compound activity from PubChem.
# BoNT-F LC inh – BoNT/F light chain protease inhibitors, primary screen, biochemical, flow cytometry, MLPCN library; Multiplex microsphere protease cleavage assay; 360,000 compounds, 0.22% hits; Botulinum neurotoxin type F light chain protease (Clostridium botulinum); inhibition, % at 10 µM; in the data active = inhibition above about 35%, passing the limit was not always enough; inconclusive = no clear call, values can overlap the other calls; also: plate controls were buffer without enzyme for full effect and enzyme alone for no effect
# Bead autofluor – flagged as autofluorescent in microsphere protease counterscreen. compound autofluorescence counterscreen, microsphere flow cytometry; hits give high values. fluorescence intensity (concentration not given with the values). 360,000 compounds, 3.1% hits. AID 624483; in the data active = fluorescence intensity above about 16000; inconclusive = no clear call, values can overlap the other calls
# BoNT-A LC inh2 – BoNT/A light chain protease inhibitors, primary screen, biochemical, flow cytometry, MLPCN library | inhibition, % at 10 µM | 360,000 compounds, 0.17% hits | Botulinum neurotoxin type A light chain protease (Clostridium botulinum A str. ATCC 3502) | multiplex microsphere protease substrate cleavage | AID 588499, 2011; also: plate controls were buffer without enzyme for full effect and enzyme alone for no effect
# Anthrax LF inh2 – Bacillus anthracis LF protease inhibitors, primary screen, biochemical, multiplex microsphere, MLPCN library; multiplex microsphere protease cleavage assay; 360,000 compounds, 0.12% hits; inhibition, % at 10 µM; Lethal factor (Bacillus anthracis), P15917; AID 588501, 2011; also: plate controls were buffer without enzyme for full effect and enzyme alone for no effect
# MazF activator – activators of E. coli MazEF toxin-antitoxin RNase, primary screen, biochemical, fluorescence, uHTS | AID 504720, 2011 | 350,000 compounds, 0.32% hits | activation, % at 20 µM | FAM/BHQ RNA-DNA oligo cleavage fluorescence, 5 h; in the data active = activation above about 50%
# Target sequence (P0AE70 whole entry, looked up): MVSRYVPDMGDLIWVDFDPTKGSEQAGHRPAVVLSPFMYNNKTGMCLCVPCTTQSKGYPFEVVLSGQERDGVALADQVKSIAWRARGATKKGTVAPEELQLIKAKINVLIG
# * marks the source's active call; other numbers are inactive results; i = inactive; u = inconclusive; x = no result shown. In the library only some 3.7% were active in any assay of this set; here they are far more common. Rule as the data show it, unless noted: active = inhibition above about 30%; inconclusive = no clear call, values can overlap the other calls; inactive = below that.
SMILES,BoNT-F LC inh,Bead autofluor,BoNT-A LC inh2,Anthrax LF inh2,MazF activator
Cc1cccc(NC(=O)CSc2nnc(-c3ccccc3)n2N)c1,4,20752*,u,1,-3
Cc1ccc2nc(NCc3ccco3)c(C=NCc3ccco3)c(=O)n2c1,-4,7173,0,-4,7
CCn1c(/C=C/c2c(C)n(CC)c3ccccc23)nc2ccccc2c1=O,15,2315,2,7,70*
O=C(O)c1cc([N+](=O)[O-])ccc1Oc1ccccc1,4,3770,0,-3,-6
O=C1C(Cc2ccc(O)cc2)NC(=S)N1c1ccccc1 (centres undefined),-2,23822*,-3,-1,-20
Cc1c(NC(=O)COC(=O)c2cc(-c3cccc4ccccc34)nc3ccccc23)c(=O)n(-c2ccccc2)n1C,5,2212,2,-1,62*
Cc1cc2nc(-c3ccc(F)cc3)c(Cc3ccccc3)n2c(C)c1Br,4,5770,2,3,x
C=CCN(c1ccccc1OC)S(=O)(=O)c1ccc(Cl)c(C(=O)NCc2ccco2)c1,8,3377,0,-10,-2
O=C(CC(SCCO)c1ccc([N+](=O)[O-])cc1)c1ccco1 (centres undefined),-4,3945,2,-4,-4
CCCN(C)C[C@@H]1OCCCC[C@@H](C)Oc2ccc(NS(=O)(=O)c3ccc(OC)cc3)cc2C(=O)N([C@H](C)CO)C[C@@H]1C,6,4406,0,3,x
CC(C)(C)c1ccc(CC(=O)N2CCC2(C)C(=O)NCc2ccc3c(c2)OCO3)cc1 (centres undefined),1,3985,-1,0,x
Cc1nc(SCc2c(F)cccc2Cl)n[nH]1,8,19718*,6,-3,0
O=C(/C=C/c1cccc(F)c1)Nc1ccc(S(=O)(=O)N2CCOCC2)cc1,-4,3912,1,4,5
Cc1ccc(C2C3CN(C(C)C)CC=C3C(C#N)=C(N)C2(C#N)C#N)cc1 (centres undefined),4,6126,3,0,156*
COc1ccc(NC(=O)CN(C)C(=O)C2(c3ccccc3)CCCC2)cc1,-8,3942,0,-2,8
Cc1ccc(S(=O)(=O)N2[C@@H](c3cccc(C)c3)C(C(=O)O)=C[C@H]2CC2CCCC2)cc1,2,3034,0,2,2
C/C(Cn1cnc([N+](=O)[O-])n1)=N\NC(=O)c1cccc(F)c1,36*,4265,0,0,3
O=[N+]([O-])c1cc(/C=N/OCc2c(Cl)cccc2Cl)ccc1N1CCOCC1,-3,22744*,1,-6,2
CCOC(=O)CSc1nnc(NC(=O)c2cccc(S(=O)(=O)N3CCCCCC3)c2)s1,0,24044*,0,-1,3
CCCCCC1NC(=O)NC1CCCCCC(=O)O (centres undefined),11,18045*,7,1,2
Cc1cc2cc(CNC(=S)Nc3ccc(OC(F)F)cc3)ccc2n1C,-126,1428,66*,-111,19
CCC(=NCc1cccnc1)c1c(O)n(-c2ccccc2C)c(=O)[nH]c1=O,u,3658,3,10,-6
CCOC(=O)c1c(C)c(C(=O)NCc2cccs2)c(C)n1CC,2,20405*,1,-1,-6
Cc1onc(-c2ccccc2Cl)c1C(=O)NCC(=O)O,0,9391,0,-8,5
Cc1ccc2c(c1)nc1c3ccccc3nc(-c3ccccc3N)n21,5,2872,0,-2,8
SMILES,BoNT-F LC inh,Bead autofluor,BoNT-A LC inh2,Anthrax LF inh2,MazF activator
CC(C)CCN1C(=O)c2cccc3c(N)ccc(c23)C1=O,u,4185,-2,-6,i
Cn1c(=O)n(CC(=O)Nc2cccnc2)c2ccccc21,3,8502,-1,-3,-3
Cc1ccccc1C(=O)NC1CCN(CC(=O)Nc2nccs2)CC1,0,20345*,u,-1,-2
COc1ccccc1CNCC(O)(c1ccc(F)cc1)c1ccc(F)cc1,-12,3812,-1,8,3
COc1ccc(CCNC(=O)CCNC(=O)c2ccco2)cc1,-7,5985,-2,-1,-25
CC1CC(=O)c2cnc(N)nc2C1 (centres undefined),-4,22837*,-2,-11,3
Cc1cc2oc(=O)cc(CN3CCN(C/C=C/c4ccccc4)CC3)c2cc1O,-9,23462*,-4,-3,x
COc1ccc(NC(=O)c2sccc2SCc2cccc(C(F)(F)F)c2)cc1,-5,8053,-1,-6,-8
O=C(NCCCN1CCCC1=O)c1cc(COc2ccc(F)cc2F)on1,-7,6100,-2,-3,4
CC(=O)Nc1ccc(-c2ccnc3c2CC(C)(C(=O)Nc2ccc(F)c(Cl)c2)O3)cc1 (centres undefined),-2,3877,0,-6,x
CN(CC(=O)Nc1ccccc1Cl)CC(=O)N(C)c1c(N)n(Cc2ccccc2)c(=O)[nH]c1=O,1,4057,0,-4,0
O=Cc1cccn1Cc1ccc(Cl)cc1Cl,-3,23592*,0,-2,-8
COc1ccc(NC(=O)CN(C)C(=O)c2ccc3ccccc3c2)cc1,6,4354,-1,2,6
CCOC(=O)c1nc(C)n(-c2cc(Cl)cc(Cl)c2)n1,6,17779*,6,-10,-2
COc1ccc(-c2nnc3c4ccccc4c(C)nn23)cc1,-1,22622*,-1,-2,5
COc1cccc(C(NC(C)=O)c2nc(-c3ccccc3C)cs2)c1 (centres undefined),1,3369,0,3,x
CCc1cccc(CC)c1C(OC(C)=O)c1cccnc1 (centres undefined),4,5808,0,-7,5
O=C(NCC(F)(F)F)c1cc2c(c(-c3cccc(-c4ccccc4F)c3)n1)[C@H](CCO)N(C(=O)CC1CC1)C2,-5,6257,0,-3,x
COc1ccccc1-c1nnc(SC2CCc3ccccc3NC2=O)s1 (centres undefined),-2,20615*,u,2,-11
C=CCn1c(SCc2c(C)noc2C)nc2sc3c(c2c1=O)CCCCC3,-6,24051*,-2,-1,-7
Cc1cc(C)c(C#N)c(SCC(=O)c2ccccc2)n1,-4,2212,0,0,-8
CC(Cc1ccccc1)=NNc1ccc([N+](=O)[O-])cc1[N+](=O)[O-],1,3609,1,-4,-6
O=C(CN1CCC(c2nc3ccccc3[nH]2)CC1)Nc1ccc2c(c1)OCO2,3,21412*,4,-5,0
